Measured values from PubChem BioAssay (Tox21).
Inconclusive results are not listed. Active and inactive are the calls of the source. Unless noted, calls come from the whole dose curve; as a rule, active = well fitted curve in the direction sought with a large enough effect in the repeat runs; inconclusive = weak or mixed curves; inactive = no such curve, though single readings can be large; an effect the other way counts as inactive or inconclusive.

How the values were obtained:
[1] = molecular target: Retinoic acid receptor RXR-alpha (Homo sapiens) (UniProt P19793); assay: qHTS assay to identify small molecule agonists of the RXR signaling pathway (AID 1159527; calls by dose curve; note: nearly all actives have a fitted effect of over 35% in size)
Retinoic acid receptor RXR-alpha (Homo sapiens), sequence (P19793 whole entry, looked up): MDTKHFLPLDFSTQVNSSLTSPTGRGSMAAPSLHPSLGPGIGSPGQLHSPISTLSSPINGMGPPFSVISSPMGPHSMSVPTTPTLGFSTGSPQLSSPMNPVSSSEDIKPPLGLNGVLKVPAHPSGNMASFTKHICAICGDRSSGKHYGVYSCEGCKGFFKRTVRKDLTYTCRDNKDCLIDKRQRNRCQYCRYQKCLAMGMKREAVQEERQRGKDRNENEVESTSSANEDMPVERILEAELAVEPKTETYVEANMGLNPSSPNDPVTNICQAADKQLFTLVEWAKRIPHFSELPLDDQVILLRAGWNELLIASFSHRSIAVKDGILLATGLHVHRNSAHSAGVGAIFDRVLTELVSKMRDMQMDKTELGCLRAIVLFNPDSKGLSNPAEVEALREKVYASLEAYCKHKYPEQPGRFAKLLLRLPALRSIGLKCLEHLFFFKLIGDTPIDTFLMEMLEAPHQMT
How it was run: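 Compounds in DMSO were added to RXR-alpha-UAS-bla HEK 293T cells kept in 2% charcoal-stripped serum, and incubated 16 hr at 37 C with 5% CO2. Reporter signal came from a 2 hr B/G FRET substrate step.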

[2] = qHTS assay to identify small molecule agonists of the RXR signaling pathway - cell viability counter screen (AID 1159529);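 note: HEK 293T cells carrying an RXR-alpha UAS beta-lactamase reporter; series mostly up to about 77 µM; nearly all actives have a fitted effect of over 50% in size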
How it was run: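 Counter screen: CellTiter-Glo luminescence. Cells: RXR-alpha-UAS-bla HEK 293T. Medium: 2% charcoal-stripped FBS. Treatment: 16 h, 37 C. Reagent incubation: 30 min, RT.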

[3] = qHTS assay to identify small molecule antagonists of the retinoid acid receptor (RAR) signaling pathway - cell viability counter screen (AID 1159551); note: nearly all actives have a fitted effect of over 35% in size
How it was run: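 ATP-based viability, C3RL4 cells, 6 h at 37 C with 1 uM final retinol co-added after compound; luminescence read 30 min post CellTiter-Glo, RT.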

[4] = qHTS assay to identify small molecule antagonists of the retinoic acid receptor (RAR) signaling pathway (AID 1159552; note: nearly all actives have a fitted effect of over 50% in size)
How it was run: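 Antagonism of retinol-induced RARE reporter activity was measured in C3RL4 cells. Exposure to compounds and 1 uM final retinol lasted 6 hr at 37 C, with luminescence as endpoint.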

[5] = qHTS assay to identify small molecule agonists of the retinoic acid receptor (RAR) signaling pathway (AID 1159553); note: potency is the fitted concentration of half-maximal effect
How it was run: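 Quantitative high-throughput format: the Tox21 10K library was tested on C3RL4 RARE-luciferase cells for 6 hr at 37 C and 5% CO2, with luminescence measured after a 30 min room-temperature reagent step.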

[6] = qHTS assay to identify small molecule antagonists of the estrogen related receptor (ERR) signaling pathway from Tox21 library - cell viability counter screen (AID 1224834); note: nearly all actives have a fitted effect of over 30% in size
How it was run: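 Compounds in DMSO were pinned onto ERR cells that had been incubated for 6 h, and the plates were held at 37 C for 17.5 h. CellTiter-Fluor reagent was then added and fluorescence was measured after 30 min.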

[7] = molecular target: Luciferin 4-monooxygenase (Photinus pyralis) (UniProt P08659); assay: qHTS assay to identify small molecule inhibitors of firefly luciferase (AID 1224835); note: nearly all actives have a fitted effect of over 25% in size; note: potency is the fitted concentration of half-maximal effect
Luciferin 4-monooxygenase (Photinus pyralis), sequence (P08659 whole entry, looked up): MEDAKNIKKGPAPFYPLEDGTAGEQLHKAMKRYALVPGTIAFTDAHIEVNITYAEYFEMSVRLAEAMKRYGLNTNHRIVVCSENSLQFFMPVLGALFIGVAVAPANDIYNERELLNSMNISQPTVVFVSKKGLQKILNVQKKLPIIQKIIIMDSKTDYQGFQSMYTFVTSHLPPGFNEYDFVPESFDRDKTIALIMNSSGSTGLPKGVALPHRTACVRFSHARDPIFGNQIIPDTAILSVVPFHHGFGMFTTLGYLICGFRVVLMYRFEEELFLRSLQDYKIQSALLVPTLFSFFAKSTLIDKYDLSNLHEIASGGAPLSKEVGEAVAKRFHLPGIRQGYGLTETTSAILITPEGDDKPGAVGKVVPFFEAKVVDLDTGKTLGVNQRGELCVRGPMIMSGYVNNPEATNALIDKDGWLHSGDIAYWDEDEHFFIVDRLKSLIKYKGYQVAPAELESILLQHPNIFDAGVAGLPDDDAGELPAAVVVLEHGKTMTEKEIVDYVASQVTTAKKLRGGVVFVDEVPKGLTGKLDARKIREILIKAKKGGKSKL
How it was run: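 Inhibition of purified Photinus luciferase is measured by luminescence. Substrate levels (D-luciferin, ATP) sit at their KM values. Each compound is tested in a concentration series.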

[8] = qHTS assay to identify small molecule agonists of the constitutive androstane receptor (CAR) signaling pathway - cell viability counter screen (AID 1224836); note: series mostly up to about 92 µM; nearly all actives have a fitted effect of over 45% in size
How it was run: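 Double-stable HepG2 hepatoma cells (hCAR plus CYP2B6-2.2kb) are treated for 23 h at 37 C with test compounds in 15-point concentration series. PK11195 at 0.75 uM final is co-added. Cell viability is quantified by CellTiter-Fluor.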

[9] = qHTS assay to identify small molecule antagonists of the constitutive androstane receptor (CAR) signaling pathway - cell viability counter screen (AID 1224837); note: series mostly up to about 92 µM; nearly all actives have a fitted effect of over 45% in size
How it was run: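 Cells are seeded, rested 4 hr at 37 C/5% CO2, dosed with compound (15-point series) and 50 nM CITCO, incubated a further 23 hr, and then CellTiter-Fluor reagent is added before fluorescence is read. The line is HepG2 with stable hCAR and CYP2B6-2.2kb.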

[10] = molecular target: Nuclear receptor subfamily 1 group I member 3 (Homo sapiens) (UniProt Q14994); assay: qHTS assay to identify small molecule antagonists of the constitutive androstane receptor (CAR) signaling pathway (AID 1224838);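 note: HepG2 cells stably expressing hCAR with CYP2B6 luciferase reporter stimulated by CITCO; nearly all actives have a fitted effect of over 40% in size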; note: potency is the fitted concentration of half-maximal effect
Nuclear receptor subfamily 1 group I member 3 (Homo sapiens), sequence (Q14994 whole entry, looked up): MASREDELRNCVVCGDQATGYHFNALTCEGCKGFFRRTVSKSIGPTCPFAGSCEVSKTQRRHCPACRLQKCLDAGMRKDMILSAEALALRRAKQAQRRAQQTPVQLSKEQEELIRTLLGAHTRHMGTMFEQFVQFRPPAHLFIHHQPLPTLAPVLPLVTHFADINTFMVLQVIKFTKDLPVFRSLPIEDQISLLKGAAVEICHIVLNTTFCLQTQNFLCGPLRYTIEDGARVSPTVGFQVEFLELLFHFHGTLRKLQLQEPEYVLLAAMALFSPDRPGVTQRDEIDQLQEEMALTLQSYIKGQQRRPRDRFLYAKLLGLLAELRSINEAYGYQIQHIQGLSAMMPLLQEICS
How it was run: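 Luminescence from a CYP2B6-2.2kb promoter reporter in hCAR-expressing HepG2 cells reflects CAR signaling. Cells received compounds at 15 concentrations and 50 nM CITCO (final), then incubated 24 h at 37 C/5% CO2.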

[11] = molecular target: Nuclear receptor subfamily 1 group I member 3 (Homo sapiens) (UniProt Q14994); assay: qHTS assay to identify small molecule agonists of the constitutive androstane receptor (CAR) signaling pathway (AID 1224839); note: nearly all actives have a fitted effect of over 15% in size; note: potency is the fitted concentration of half-maximal effect;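 for activation: HepG2 cells stably carrying human CAR and a CYP2B6 luciferase reporter; series mostly up to about 92 µM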
How it was run: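 Readout: firefly luciferase luminescence via ONE-Glo. System: HepG2 double-stable for hCAR and CYP2B6-2.2kb. Conditions: 15-point compound titration, PK11195 at 0.75 uM final, 24 h incubation.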

[12] = qHTS assay to identify small molecule antagonists of the estrogen related receptor signaling pathway with the pleiotropic PPARgamma coactivator (PGC) from Tox21 10K library - cell viability counter screen (AID 1224840; active = well fitted cell-killing curve with a large enough effect in the repeat runs, not every such curve was filed as active; note: nearly all actives have a fitted effect of over 40% in size)
How it was run: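 Cell viability is measured by CellTiter-Fluor fluorescence in PGC/ERR cells that receive compounds after a 6-hour attachment period and are then incubated 17.5 hours at 37 C.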

[13] = molecular target: Thyrotropin receptor (Homo sapiens) (UniProt P16473); assay: qHTS assay to identify small molecule agonists of the thyroid stimulating hormone receptor (TSHR) signaling pathway (AID 1224843; calls by dose curve; note: nearly all actives have a fitted effect of over 45% in size)
Thyrotropin receptor (Homo sapiens), sequence (P16473 whole entry, looked up): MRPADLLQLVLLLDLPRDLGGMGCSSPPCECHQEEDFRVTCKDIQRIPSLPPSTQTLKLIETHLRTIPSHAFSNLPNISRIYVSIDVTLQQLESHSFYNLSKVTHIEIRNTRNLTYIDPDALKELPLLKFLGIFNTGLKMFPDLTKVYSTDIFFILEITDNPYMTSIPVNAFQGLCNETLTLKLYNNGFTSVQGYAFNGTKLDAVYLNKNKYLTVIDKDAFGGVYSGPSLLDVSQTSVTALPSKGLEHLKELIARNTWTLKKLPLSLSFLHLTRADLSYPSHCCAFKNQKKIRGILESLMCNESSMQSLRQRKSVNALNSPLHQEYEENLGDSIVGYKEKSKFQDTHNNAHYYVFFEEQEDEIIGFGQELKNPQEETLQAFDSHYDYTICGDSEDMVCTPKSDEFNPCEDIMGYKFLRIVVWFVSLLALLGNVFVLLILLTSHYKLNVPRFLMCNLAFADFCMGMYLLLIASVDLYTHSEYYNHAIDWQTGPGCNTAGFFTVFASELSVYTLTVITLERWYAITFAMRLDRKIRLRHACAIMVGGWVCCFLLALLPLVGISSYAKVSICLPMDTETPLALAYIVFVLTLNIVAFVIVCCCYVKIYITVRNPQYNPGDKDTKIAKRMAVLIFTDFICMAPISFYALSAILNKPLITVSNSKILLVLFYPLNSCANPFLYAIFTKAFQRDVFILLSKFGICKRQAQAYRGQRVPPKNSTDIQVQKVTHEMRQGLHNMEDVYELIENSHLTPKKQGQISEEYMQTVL
How it was run: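 A cell-based cAMP HTRF format was run in TSHR-transfected HEK293 cells, 800 per well. Treatment: 30 min, room temperature. Detection: 1 h with labelled cAMP and anti-cAMP cryptate. Concentration-response over 15 points, three replicates.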

[14] = qHTS assay to identify small molecule agonists of the hypoxia (HIF-1) signaling pathway - cell viability counter screen (AID 1224844; calls by dose curve; note: nearly all actives have a fitted effect of over 50% in size)
How it was run: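 Viability counter screen: HRE-bla ME-180 cells plated 5 hrs before compound addition, treated 17 hrs at 37C and 5% CO2, then CellTiter-Glo added after the FRET reporter read; luminescence after 30 min.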

[15] = qHTS assay to identify small molecule agonists of the hypoxia (HIF-1) signaling pathway (AID 1224846; active = well fitted activation curve with a large enough effect in the signal ratio in the repeat runs, not every such curve was filed as active; the % refers to the signal ratio)
How it was run: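 Agonist mode reporter screen. ME-180 cells stably expressing bla under HRE control received test compounds in DMSO for 17 hrs (37C, 5% CO2), and beta-lactamase activity was then detected with the CCF4-AM FRET substrate.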

[16] = qHTS assay to identify small molecule agonists of H2AX - cell viability counter screen (AID 1224847; calls by dose curve;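 note: wild-type CHO-K1 cells; top concentration of the series differs between compounds; nearly all actives have a fitted effect of over 30% in size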)
How it was run: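 For this counter screen, overnight-attached CHO-K1 cells received test compounds (15 concentrations, 0.76% DMSO final); 3 hr later at 37C, CellTiter-Glo reagent was added and luminescence recorded after 30 min at room temperature.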

[17] = qHTS assay to identify small molecule agonists of H2AX (AID 1224845; active = well fitted activation curve with a large enough effect in the signal ratio in the repeat runs, not every such curve was filed as active; the % refers to the signal ratio)
How it was run: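 Phospho-H2AX Ser139 measured by HTRF (ex 320 nm; em 665 and 620 nm) after 24 hr antibody incubation. Compounds, 15 concentrations, 0.76% DMSO, were applied to CHO-K1 cells for 3hr at 37C before lysis.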

[18] = qHTS assay to identify small molecule agonists of the estrogen related receptor signaling pathway with the pleiotropic PPARgamma coactivator (PGC) from Tox21 10K library (AID 1224842); note: nearly all actives have a fitted effect of over 15% in size
How it was run: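 Luminescence from One-Glo (30 min, room temperature) measured after PGC/ERR cells had 18 h at 37 C with pinned compound (23 nL in DMSO). Cells had been seeded at 2,000 per well and pre-incubated 6 h.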

[19] = qHTS assay to identify small molecule antagonists of the estrogen related receptor (ERR) signaling pathway from Tox21 library (AID 1224848); note: nearly all actives have a fitted effect of over 50% in size
How it was run: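 ERR cell line, 2,000 cells/well. 6 h settle, then compound (DMSO) added; 18 h at 37 C; ONE-Glo luminescence after 30 min RT.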

Measured: Potency

CCCCCC(C)O (stereo not drawn)
not listed: [17] | [18] | [19]
inactive: all other assays above

Cc1ccc2c(c1)C(=O)c1ccccc1C2=O
active: [5] 4.31 µM | [7] 14.1 µM | [11] 27.2 µM
not listed: [17] | [18] | [19]
inactive: all other assays above

CC(Oc1cc(Cl)ccc1Cl)C(=O)O (stereo not drawn)
not listed: [13] | [18] | [19]
inactive: all other assays above

COC(=O)CCCCC(CCSS/C(CCO)=C(\C)N(C=O)Cc1cnc(C)nc1N)SC(C)=O (stereo not drawn)
not listed: [17] | [18] | [19]
inactive: all other assays above

COCCc1ccccn1
not listed: [10] | [18] | [19]
inactive: all other assays above

CC1(C)[C@H]2CC[C@](C)(C2)[C@H]1O
not listed: [10] | [16] | [18] | [19]
inactive: all other assays above

CC(C)OC(=O)OCOP(=O)(CO[C@H](C)Cn1cnc2c(N)ncnc21)OCOC(=O)OC(C)C
active: [10] 2.37 µM
not listed: [14] | [17] | [18] | [19]
inactive: all other assays above

CCCCOCCOC(=O)COc1ccc(Cl)cc1Cl
not listed: [10] | [18] | [19]
inactive: all other assays above

CCCSSCCC
not listed: [10] | [15] | [18] | [19]
inactive: all other assays above

c1ccc2cnccc2c1
not listed: [10] | [13] | [16]
inactive: all other assays above

CCCCC1CCC(O)CC1 (stereo not drawn)
not listed: [13] | [18] | [19]
inactive: all other assays above
